# High-throughput results: PubChem BioAssay, National Center for Advancing Translational Sciences (NCATS)
# Sampled rows, rich in hits. Any-hit rate of the full collection: about 3.6%.
# S16 viability: S16 Schwann cell cytotoxicity; S16 Pmp22-F2sN Schwann cells viability, CellTiter-Glo, 24 h; Potency, µM (series often up to 57.5 µM), for inactives: at the top dose activity change, negative = cytotoxicity, usual class: cytotoxic; 0.48% of 43,000 active; AID 1508642; further: on the % scale 0 is the no-effect control and ±100 the full control effect; nearly all actives have a fitted effect of over 65% in size
#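 Rat S16 Schwann reporter line, 24 h treatment with library compounds delivered at 23 nL per well. Cell viability by CellTiter-Glo luminescence.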
# HTT promoter inh: HTT promoter inhibition | HEK293 HTT promoter firefly luciferase reporter, 24 h | Potency, µM (titrated, usually from 57.5 µM), for inactives: at the top dose activity change, negative = inhibition, usual class: inhibitors | 0.93% of 48,000 active | AID 1508623; further: nearly all actives have a fitted effect of over 50% in size
#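 Luminescence was read after Dual-Glo reagent and a 10 min room-temperature incubation. Values were normalized to vehicle (0% activity) and zero RLU (-100% activity). Reporter HEK293 cells had been exposed to compounds (up to 57.5 uM final) for 24 h.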
# mTORC1 inh: inhibitors of mTORC1 signaling in Tsc2-/- p53-/- MEF cells. Potency, µM (highest dose often 38.3 µM), inactives show top-dose activity change, negative = inhibition, usual class: inhibitors. 0.78% of 44,000 active. Tsc2-/- p53-/- MEF, phospho-rpS6 immunofluorescence/PI, 24 h;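 further: plate controls were DMSO for no effect and rapamycin for full effect; nearly all actives have a fitted effect of over 50% in size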
#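 Tsc2-/-, p53-/- MEFs (empty-vector stable line) in DMEM + 10% FBS were treated with compounds 24 h at 37 degree Celsius, fixed, and immunostained for phospho-rpS6 (Alexa-488) with propidium iodide counterstain. Laser-scanning cytometry gave % positive cells, normalized against 7.5 nM rapamycin and DMSO.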
# HTT-AS act: activators of huntingtin-antisense promoter activity. HEK293 HTT-AS promoter firefly luciferase reporter, 24 h; response scale: percent change from vehicle, -100% = no light. Potency, µM (highest dose often 57.5 µM), for the others: at the highest dose activity change, positive = activation, usual class: activators. 0.24% of 48,000 active. AID 1508624; further: nearly all actives have a fitted effect of over 55% in size
#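 HEK293 cells carrying firefly luciferase reporters were seeded at 2,500 per well in Opti-MEM and cultured for 24 h. They were then treated with compounds at up to 57.5 uM final for 24 h at 37 degrees C before Dual-Glo luminescence readout.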
# PMP22 txn prim: modulates PMP22 transcription in S16 Schwann cells; AID 1508649; Potency, µM (titrated, usually from 57.5 µM), for the others: at the top dose activity change, negative = inhibition, usual class: inhibitors; 2% of 43,000 active; S16 Pmp22-F2sN Schwann cells (luciferase reporters placed in the Pmp22 gene), FLuc/NLuc coincidence luminescence, 24 h; active means clear falling dose curves in both reporters; inconclusive means both reporters move, but less clearly or upward; inactive means either reporter flat; the % is the NLuc reporter signal; further: on the % scale 0 is the no-effect control and ±100 the full control effect
#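 Reporter cells (S16 Pmp22-F2sN, 500–1,000 per well) exposed to compounds for 24 h, 37C, 5% CO2; lysis with FLuc read after 10 min, then Stop&Glo and NLuc read after 10 min.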
# * = called active by the depositor; ? = inconclusive; / = no result shown; [ ] = another dose, or the depositor's remark. Unless noted, the call rests on the fitted dose curve; in most records, active means well fitted curve in the direction sought with a large enough effect; inconclusive means small, poorly fitted or top-dose-only effect, or another doubt; inactive means no such curve, though single readings can be large; an effect the other way counts as inactive or inconclusive. Potency means the concentration at half of the fitted maximal effect.
SMILES,S16 viability,HTT promoter inh,mTORC1 inh,HTT-AS act,PMP22 txn prim
COC(=O)c1ccc(O)c2ncc(-c3ccc(C(=O)N4CCN(C)CC4)cc3)cc12,/,-17%,/,/,/
Cc1cccc(Cn2nnc(C(=O)Nc3cc(C)ccc3C)c2N)c1,-8%,?,-2%,-27%,?
COc1ccc(CNC(=O)c2ccc3c(c2)N=C(C)c2c(C)ccc(C)c2S3)cc1,15%,?,1%,-45%,?
Nc1nc(Cl)nc2c1ncn2[C@@H]1O[C@H](CO)[C@@H](O)[C@H]1F,/,?,/,-28%,/
O=C(CCCCCCC(=O)Nc1cccnc1)NO,/,182%,/,-87%,/
CSc1ccc(CCNc2ncnc3onc(C)c23)cc1,?,1µM*,1%,-79%,2.2µM*
CCOc1ccc(CCNc2ncnc3onc(-c4ccc(Cl)cc4)c23)cc1,-24%,14µM*,-8%,-68%,?
Cc1ccc(C)c(NC(=O)Cn2c(=O)n(Cc3ccco3)c(=O)c3ccc(C(=O)NC4CCCC4)cc32)c1,2%,-10%,?,-29%,?
CCOc1cc2ncc(C#N)c(Nc3ccc(F)c(Cl)c3)c2cc1NC(=O)C=CCN(C)C,/,-6%,/,-30%,/
CC(C)CC(=O)Nc1cccc(-c2cn3cccnc3n2)c1,-4%,78%,0%,16µM*,16%
CCN(CC)CCCCNc1nc2cc(Cl)c(Cl)cc2nc1-c1ccc(-c2cccs2)s1,/,?,/,-24%,/
Cc1ccc(Cl)cc1NC(=O)CN1C(=O)c2cccc3cccc1c23,9%,-8%,-5%,-22%,?
NC1=N[C@@]2(c3cc(NC(=O)c4ccc(F)cn4)ccc3F)COC[C@@H]2CS1,/,-20%,/,-27%,/
CCOc1ccc(-c2cc(C(=O)N3CCN(c4ccc(C)cc4)C(C)C3)c3ccccc3n2)cc1 (stereo not drawn),0%,9%,-6%,1.8µM*,-6%
Cc1ccc(NC(=O)c2c(NC(=O)C(F)(F)F)sc3c2CCCCC3)cc1,?,1.4µM*,11%,-94%,10µM*
CCCCNC(=O)CSc1nc2n[nH]c(C)c2c(=N)n1-c1cccc(C)c1,-10%,-21%,1%,-26%,-23%
Cc1cc2nc(-c3cccc(NC(=O)COc4ccc(C(C)C)cc4)c3)oc2cc1C,14%,74%,-1%,1µM*,0%
NC(=O)c1nn2c(C(F)(F)F)cc(-c3ccc(Br)cc3)nc2c1Cl,28µM*,-32%,-2%,-29%,-19%
CC(C)CCNS(=O)(=O)c1ccc(N2CCCCS2(=O)=O)cc1,?,14µM*,0%,-21%,?
CC1CCN(c2nc3ccc(C(=O)NCc4ccccc4Cl)cc3s2)CC1,-1%,0.28µM*,2%,-81%,-17%
O=C(NCc1ccc2c(c1)CCN2C(=O)c1ccccc1)Nc1cccc(C(F)(F)F)c1,6%,22µM*,-20%,-46%,-12%
O=C(NCC1CCN(Cc2ccccc2F)CC1)Nc1ccc(F)c(Cl)c1,?,?,?,-16%,?
CCCC(CCC)(C(=O)OCC)C(=O)OCC,/,4%,/,-1%,/
COc1ccc(S(=O)(=O)NCC(c2ccco2)S(=O)(=O)c2ccc(C)cc2)cc1F (stereo not drawn),?,-23%,-6%,-8%,?
Cc1c(Cl)cccc1-c1ccc(C(=O)Nc2ccc3oc(-c4cccnc4)nc3c2)o1,-1%,?,13µM*,-18%,-26%
SMILES,S16 viability,HTT promoter inh,mTORC1 inh,HTT-AS act,PMP22 txn prim
NC(=O)c1c(OCc2c(F)cc(Br)cc2F)nsc1NC(=O)NCCCCN1CCCC1,/,-20%,/,-23%,/
COc1cccc2cc(C(=O)NCCc3c(C)[nH]c4ccc(F)cc34)c(=O)oc12,10%,8%,-2%,5%,-30%
CCCN(CCC)CCNC(=O)c1cc(-c2ccc(Br)s2)nc2ccccc12,?,-27%,?,-22%,?
CC(C)OC(=O)C1=CN(C(=O)c2ccc(F)c(F)c2)CC(C)(C)c2c1[nH]c1ccccc21,/,11%,/,-4%,/
Cc1ccccc1NC(=O)c1c(NC(=O)C(F)(F)F)sc2c1CCCCC2,?,2µM*,7%,-96%,12µM*
COc1ccc(S(=O)(=O)NCC(c2ccco2)S(=O)(=O)c2cccs2)cc1C (stereo not drawn),22µM*,?,-1%,-14%,?
Cc1ccc(C)c(NS(=O)(=O)c2cc3c4c(c2)C(C)C(=O)N4CCC3)c1 (stereo not drawn),-16%,-14%,0%,-15%,13%
O=C(CC1(O)C(=O)N(CCc2ccccc2)c2ccc(Br)cc21)c1ccc(F)cc1 (stereo not drawn),?,?,?,-27%,?
S=C(NCc1ccc2c(c1)OCO2)N1CCN(c2ncnc3c2oc2ccccc23)CC1,/,?,/,-16%[116 µM],/
Cc1cc(NCc2ccccc2Cl)n2cnnc2n1,-18%,18µM*,-17%,-44%,?
O=C(Nc1ccc(C(F)(F)F)cc1)c1cc(S(=O)(=O)NC2CCCCCC2)ccc1F,?,28µM*,?,-75%,?
Cc1c(C(=O)Nc2ccc(C(=O)O)cc2)nnn1-c1ccccc1,-5%,2.5µM*,-21%,-91%,15%
Cc1ccc(CNC(=O)Cn2c(=O)n(Cc3ccc(F)cc3)c(=O)c3sc4ccccc4c32)cc1,2%,-12%,-20%,-1%,-32%
CCCNc1nc2c(c(=O)n(C)c(=O)n2C)n1CC(O)COc1ccccc1 (stereo not drawn),-1%,-5%,8%,-12%,?
CCOC(=O)N[C@@H]1CC[C@@H]2[C@@H](C1)C[C@H]1C(=O)O[C@H](C)[C@H]1[C@@H]2C=Cc1ccc(-c2cccc(F)c2)cn1,/,?,/,-25%,/
CCc1ccc(NC(=O)c2ccc(F)c(S(=O)(=O)N3CCN(c4ccc(OC)cc4)CC3)c2)cc1,10%,?,-12%,-39%,-60%
Cc1c(O)cccc1C(=O)N[C@@H](CSc1ccccc1)[C@H](O)CN1C[C@H]2CCCC[C@@H]2C[C@@H]1C(=O)NC(C)(C)C,/,?,/,-44%,/
COc1cccc(NC(=O)C(=O)NCC(c2ccc3c(c2)OCO3)N2CCOCC2)c1 (stereo not drawn),-24%,93%,0%,4.5µM*,?
